In the supplement of paper PMC12494721:
Where a name gives a salt, the structure may show the parent alone.

How the values were obtained:
Conditions in all cases: 20 µM; incubation time: 27 h, anaerobic, 37 °C;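 for the amine columns active = adjusted P below 0.05 in both replicates with a change the same way and a mean fold change under 0.8 or over 1.25; inactive = the rest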
[1] = test system: Clostridium sporogenes DSM 1664; assay: growth (OD595) fold change vs plate DMSO controls (fold change (ratio)); higher = more growth
How it was run: (§1)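 Growth is the fold change relative to the median of plate DMSO controls. Readings came from anaerobic mGAM cultures in 96-well plates grown for 27 h at 37 °C and read at 595 nm. They were blank-subtracted, corrected for compound background with 20 µM compound solutions in water, and converted to OD with a calibration factor of 5. Values are means of 2 biological replicates, and fold changes above 1.5 were set to NA.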

[2] = test system: Escherichia coli IAI1; assay: as above
How it was run: as §1

[3] = test system: Klebsiella aerogenes DSM 30053; assay: as above
How it was run: as §1

[4] = test system: Ruminococcus gnavus DSM 108212; assay: as above
How it was run: as §1

[5] = test system: Klebsiella aerogenes DSM 30053; assay: fold change of Histamine concentration vs plate DMSO controls (fold change (ratio)); higher = more amine produced, active = hit call of the paper (significant change in both replicates, either direction)
How it was run: (§2)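 Amines were quantified by LC–triple-quadrupole MS in dynamic MRM mode against external calibration curves, with drift correction within each batch. The samples were whole anaerobic mGAM cultures of four gut bacterial strains, grown for 27 h at 37 °C in 80 µL wells and extracted with cold acetonitrile/methanol with 0.1% formic acid, then centrifuged. Values are reported as fold change over DMSO controls on the same plate. The mean of 2 biological replicates is given.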

[6] = test system: Clostridium sporogenes DSM 1664; assay: fold change of Tryptamine concentration vs plate DMSO controls (fold change (ratio)); higher = more amine produced, active = hit call of the paper (significant change in both replicates, either direction)
How it was run: as §2

[7] = test system: Ruminococcus gnavus DSM 108212; assay: as above
How it was run: as §2

[8] = test system: Escherichia coli IAI1; assay: fold change of Putrescine concentration vs plate DMSO controls (fold change (ratio)); higher = more amine produced, active = hit call of the paper (significant change in both replicates, either direction)
How it was run: as §2

[9] = test system: Klebsiella aerogenes DSM 30053; assay: as above
How it was run: as §2

[10] = test system: Escherichia coli IAI1; assay: fold change of Cadaverine concentration vs plate DMSO controls (fold change (ratio)); higher = more amine produced, active = hit call of the paper (significant change in both replicates, either direction)
How it was run: as §2

[11] = test system: Klebsiella aerogenes DSM 30053; assay: as above
How it was run: as §2

[12] = test system: Ruminococcus gnavus DSM 108212; assay: fold change of 2-Phenylethylamine concentration vs plate DMSO controls (fold change (ratio)); higher = more amine produced, active = hit call of the paper (significant change in both replicates, either direction)
How it was run: as §2

Compound	growth [1]	growth [2]	growth [3]	growth [4]	fold change of Histamine concentration [5]	fold change of Tryptamine concentration [6]	fold change of Tryptamine concentration [7]	fold change of Putrescine concentration [8]	fold change of Putrescine concentration [9]	fold change of Cadaverine concentration [10]	fold change of Cadaverine concentration [11]	fold change of 2-Phenylethylamine concentration [12]
COc1cc2c(c(OC)c1OC)-c1ccc(OC)c(=O)cc1[C@@H](NC(C)=O)CC2 [Colchicine]	0.992	1.02	0.975	1.16	1.06 (inactive)	1.02 (inactive)	0.889 (inactive)	1.04 (inactive)	1.02 (inactive)	1.04 (inactive)	0.983 (inactive)	0.829 (inactive)
COc1ccc(OC)c(C(O)C(C)N)c1 (centres undefined) [Methoxamine hydrochloride]	0.777	0.736	0.696	0.0622	1.06 (inactive)	1.07 (inactive)	0.161 (active)	1.05 (inactive)	1 (inactive)	0.968 (inactive)	0.988 (inactive)	0.165 (active)
COc1ccc(-c2ccccc2)cc1NNC(=O)OC(C)C	1.14	0.997	1	1.12	0.998 (inactive)	0.997 (inactive)	0.968 (inactive)	0.991 (inactive)	1 (inactive)	1.03 (inactive)	0.984 (inactive)	0.922 (inactive)
COP(=S)(OC)Oc1ccc(SC)c(C)c1	1.1	1.09	0.997	0.973	0.959 (inactive)	1.02 (inactive)	1.08 (inactive)	0.971 (inactive)	0.989 (inactive)	0.98 (inactive)	1.04 (inactive)	1.12 (inactive)
Oc1cc(Cl)ccc1Oc1ccc(Cl)cc1Cl [Triclosan]	0.874	0.0332	0.299	1.21	0.0779 (active)	0.699 (inactive)	0.715 (active)	0.258 (active)	0.248 (active)	1.13 (inactive)	0.828 (inactive)	0.734 (active)
COC(=O)NC(=S)Nc1ccccc1NC(=S)NC(=O)OC	1.11	1.02	0.97	0.994	0.974 (inactive)	1.02 (inactive)	0.971 (inactive)	0.954 (inactive)	0.972 (inactive)	0.974 (inactive)	1.01 (inactive)	0.936 (inactive)
Oc1ccc2c3c1O[C@H]1[C@@H](O)CC[C@@]4(O)[C@@H](C2)N(CC2CCC2)CC[C@]314 [Nalbuphine hydrochloride]	0.891	0.895	0.923	1.08	1 (inactive)	1 (inactive)	0.957 (inactive)	1.04 (inactive)	1.01 (inactive)	1.01 (inactive)	1.01 (inactive)	0.922 (inactive)
O=C1C=C(N(Cc2ccc(Cl)nc2)CC(F)F)CO1	0.968	1.01	0.997	0.923	1.02 (inactive)	1.15 (inactive)	1.1 (inactive)	0.94 (inactive)	1 (inactive)	0.933 (inactive)	1.01 (inactive)	1.15 (inactive)
c1ccc2c(c1)Nc1ccccc1S2 [Phenothiazine]	1.09	0.906	0.937	1.02	0.931 (inactive)	0.995 (inactive)	1.01 (inactive)	0.944 (inactive)	0.953 (inactive)	1.03 (inactive)	0.973 (inactive)	0.974 (inactive)
CN[C@@H]1[C@@H](O)[C@@H](O[C@@H]2[C@@H](O)[C@H](O[C@H]3O[C@H](CN)CC[C@H]3N)[C@@H](N)C[C@H]2N)OC[C@]1(C)O.CN[C@@H]1[C@@H](O)[C@@H](O[C@@H]2[C@@H](O)[C@H](O[C@H]3O[C@H]([C@@H](C)N)CC[C@H]3N)[C@@H](N)C[C@H]2N)OC[C@]1(C)O.CN[C@@H]1[C@@H](O)[C@@H](O[C@@H]2[C@@H](O)[C@H](O[C@H]3O[C@H]([C@@H](C)NC)CC[C@H]3N)[C@@H](N)C[C@H]2N)OC[C@]1(C)O [Gentamicine sulfate]	1.12	1.03	0.994	1.16	0.948 (inactive)	0.703 (inactive)	1.08 (inactive)	1.02 (inactive)	1.02 (inactive)	1.02 (inactive)	1.05 (inactive)	1.16 (inactive)
C=C(C)[C@@H]1[C@H]2OC(=O)[C@@H]1[C@]1(O)C[C@H]3O[C@]34C(=O)O[C@H]2[C@]14C [Picrotoxinin]	1	0.983	1.04	1.15	0.896 (inactive)	1.01 (inactive)	1.02 (inactive)	0.898 (inactive)	0.932 (inactive)	0.998 (inactive)	0.987 (inactive)	1.03 (inactive)
CCNCC(O)c1cccc(O)c1 (centres undefined) [Etilefrine hydrochloride]	0.977	0.971	0.996	0.981	1.05 (inactive)	1.03 (inactive)	0.959 (inactive)	0.997 (inactive)	1.01 (inactive)	0.991 (inactive)	0.987 (inactive)	0.949 (inactive)
